In PubChem BioAssay (Tox21):
Results filed as inconclusive are left out. The source made the active and inactive calls. Unless noted, calls come from the whole dose curve.

Columns and labels:
[1] = Nuclear factor erythroid 2-related factor 2/antioxidant responsive element (Nrf2/ARE) small molecule agonists: qHTS cell viability counter screen in human keratinocytes (AID 1919968; active = well fitted curve in the direction sought with a large enough effect in the repeat runs; an effect the other way counts as inactive or inconclusive; note: nearly all actives have a fitted effect of over 55% in size; note: potency is the fitted concentration of half-maximal effect)
Outline: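 HaCaT ARE reporter line, 1,500 cells/well; 5 h settle, 37 C/5% CO2; cpd in DMSO pinned; 23 h exposure; CellTiter-Fluor, 1 h; fluorescence.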

[2] = Nuclear factor erythroid 2-related factor 2/antioxidant responsive element (Nrf2/ARE) small molecule agonists: luciferase reporter gene qHTS assay in human keratinocytes (AID 1919969); note: nearly all actives have a fitted effect of over 35% in size
[3] = target: Gonadotropin-releasing hormone receptor (Homo sapiens) (UniProt P30968); experiment: Human gonadotropin-releasing hormone receptor (GnRHR) small molecule agonists, calcium flux assay in GnRHR-HEK293 cells (AID 1920063); note: nearly all actives have a fitted effect of over 35% in size
Sequence of Gonadotropin-releasing hormone receptor (Homo sapiens) (P30968 whole entry, looked up): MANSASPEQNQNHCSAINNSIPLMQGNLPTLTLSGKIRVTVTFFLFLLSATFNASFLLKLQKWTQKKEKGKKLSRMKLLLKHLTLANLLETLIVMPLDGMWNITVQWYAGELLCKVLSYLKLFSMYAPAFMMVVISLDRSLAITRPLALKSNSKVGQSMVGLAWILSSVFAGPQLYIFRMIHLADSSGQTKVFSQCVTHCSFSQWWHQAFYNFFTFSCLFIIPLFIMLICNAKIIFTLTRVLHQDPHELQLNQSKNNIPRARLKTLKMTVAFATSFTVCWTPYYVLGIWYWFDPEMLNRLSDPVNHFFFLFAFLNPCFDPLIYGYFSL
Outline: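 GnRHR-HEK293, 1500 cells/well, 18 h 37 C/5% CO2; Ca dye 1 h 37 C; cpd pinned (DMSO), agonist mode; kinetic FL 480/540, 3 min, 1 s reads; 15 conc, n=3.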

[4] = target: KiSS-1 receptor (Homo sapiens) (UniProt Q969F8); experiment: Human kisspeptin (KISS1R) small molecule agonists, calcium flux assay in KISS1R-HEK293 cells (AID 1920064; active = well fitted curve in the direction sought with a large enough effect in the repeat runs; an effect the other way counts as inactive or inconclusive)
Sequence of KiSS-1 receptor (Homo sapiens) (Q969F8 whole entry, looked up): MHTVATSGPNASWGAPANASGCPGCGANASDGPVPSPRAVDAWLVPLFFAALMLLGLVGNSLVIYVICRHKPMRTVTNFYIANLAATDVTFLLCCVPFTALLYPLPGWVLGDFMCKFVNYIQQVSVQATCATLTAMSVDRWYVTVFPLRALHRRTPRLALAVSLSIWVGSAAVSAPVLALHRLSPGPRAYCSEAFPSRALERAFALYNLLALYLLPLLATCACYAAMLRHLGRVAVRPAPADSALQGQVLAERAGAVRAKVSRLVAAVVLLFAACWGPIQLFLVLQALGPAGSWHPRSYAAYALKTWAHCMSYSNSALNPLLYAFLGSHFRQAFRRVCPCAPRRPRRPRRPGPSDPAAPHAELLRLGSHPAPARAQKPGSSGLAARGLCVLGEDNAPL
Outline: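 Stable human KISS1R HEK293 line; 18 h plating, 37 C/5% CO2; calcium dye 1 h 37 C; compound pin transfer; kinetic fluorescence Ex/Em 480/540, 3 min.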

[5] = G protein-coupled receptor (GPCR) small molecule agonists, calcium flux assay: HEK293 wild type cell line counter screen (AID 1920065)
Outline: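 Kinetic fluorescence at Ex/Em 480/540, recorded every second over 3 min, served as the read-out after compound addition. Each compound was tested at 15 concentrations in triplicate on cells pre-loaded with calcium dye for 1 h.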

[6] = p53 small molecule agonists, cell-based qHTS assay with human liver microsomes: qHTS cell viability counter screen (AID 1963579); note: nearly all actives have a fitted effect of over 45% in size
Outline: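 HLM-supplemented (0.5 mg/mL final) and NADPH-supplemented (0.5 mg/mL final) p53RE-bla cultures, 4,000 cells per well, were dosed with compounds in DMSO for 16 h at 37 C; luminescent ATP detection (CellTiter-Glo, 30 min, room temperature) quantified surviving cells.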

[7] = p53 small molecule agonists, cell-based qHTS assay: qHTS cell viability counter screen (AID 1963581); note: nearly all actives have a fitted effect of over 45% in size
Outline: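 HCT-116 p53RE-bla cells, 4,000/well, plated 5 h before compound pin transfer; 16 h at 37 C; bla substrate 2 h RT; then CellTiter-Glo, 30 min RT, luminescence.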

[8] = target: 5-hydroxytryptamine receptor 2A (Homo sapiens) (UniProt P28223); experiment: 5-hydroxytryptamine receptor 2A (HTR2A) small molecule antagonists, cell-based qHTS assay (AID 1963586); note: nearly all actives have a fitted effect of over 45% in size; note: potency is the fitted concentration of half-maximal effect
Sequence of 5-hydroxytryptamine receptor 2A (Homo sapiens) (P28223 whole entry, looked up): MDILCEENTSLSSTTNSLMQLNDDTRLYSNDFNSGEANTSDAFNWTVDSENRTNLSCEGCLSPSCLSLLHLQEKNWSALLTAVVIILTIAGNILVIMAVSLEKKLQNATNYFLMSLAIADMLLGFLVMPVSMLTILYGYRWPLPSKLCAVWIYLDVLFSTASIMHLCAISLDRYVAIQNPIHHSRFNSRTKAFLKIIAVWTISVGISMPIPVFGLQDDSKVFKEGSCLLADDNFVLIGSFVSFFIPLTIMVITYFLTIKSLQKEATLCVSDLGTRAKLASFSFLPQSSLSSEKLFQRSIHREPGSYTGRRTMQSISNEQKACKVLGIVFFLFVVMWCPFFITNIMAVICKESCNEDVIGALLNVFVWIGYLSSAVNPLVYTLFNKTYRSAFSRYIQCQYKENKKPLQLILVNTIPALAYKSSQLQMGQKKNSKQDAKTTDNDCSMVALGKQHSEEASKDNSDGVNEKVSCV
Outline: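 Antagonist-mode intracellular calcium assay: DOI (4 nM) added after 5 min compound pre-incubation at room temperature to dye-loaded HTR2A-CHO cells. Fluorescence followed for 3 min, sampled every second.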

[9] = target: 5-hydroxytryptamine receptor 2A (Homo sapiens) (UniProt P28223); experiment: 5-hydroxytryptamine receptor 2A (HTR2A) small molecule agonists, cell-based qHTS assay (AID 1963587); note: nearly all actives have a fitted effect of over 30% in size; note: potency is the fitted concentration of half-maximal effect
Outline: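 CHO cells stably expressing human HTR2A, plated 18 h, loaded with calcium dye 1 h at 37 C. Agonist mode: compounds added and intracellular calcium fluorescence recorded kinetically for 2 min at 1 sec intervals.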

[10] = target: Beta-2 adrenergic receptor (Homo sapiens) (UniProt P07550); experiment: Adrenergic beta2 receptor (ADRB2) small molecule antagonists, cell-based qHTS assay (AID 1963592); note: nearly all actives have a fitted effect of over 50% in size; note: potency is the fitted concentration of half-maximal effect; for activity change, negative = inhibition: series mostly up to about 92 µM
Sequence of Beta-2 adrenergic receptor (Homo sapiens) (P07550 whole entry, looked up): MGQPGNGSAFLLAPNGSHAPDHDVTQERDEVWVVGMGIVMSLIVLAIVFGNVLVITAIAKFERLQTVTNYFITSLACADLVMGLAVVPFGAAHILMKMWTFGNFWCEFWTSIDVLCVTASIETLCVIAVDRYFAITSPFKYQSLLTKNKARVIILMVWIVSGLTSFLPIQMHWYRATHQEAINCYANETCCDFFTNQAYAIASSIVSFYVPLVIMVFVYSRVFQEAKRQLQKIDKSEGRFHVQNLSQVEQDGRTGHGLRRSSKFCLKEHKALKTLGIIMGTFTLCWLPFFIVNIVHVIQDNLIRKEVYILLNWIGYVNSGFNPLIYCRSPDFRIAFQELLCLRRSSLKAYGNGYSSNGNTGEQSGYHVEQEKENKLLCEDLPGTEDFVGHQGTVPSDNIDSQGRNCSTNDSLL
Outline: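 Cells (CHO, stable ADRB2 overexpression) incubated 18-20hr at 37C; compounds added from DMSO; agonist mix (1nM isoproterenol, 100uM IBMX, 25uM Ro-20-1724) added; 0.5hr RT; d2-cAMP and anti-cAMP-cryptate added; 1hr RT; 665/615 nm read.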

[11] = target: Beta-2 adrenergic receptor (Homo sapiens) (UniProt P07550); experiment: Adrenergic beta2 receptor (ADRB2) small molecule agonists, cell-based qHTS assay (AID 1963593);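 note: CHO cells stably overexpressing human ADRB2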
Outline: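 CHO cells stably over-expressing ADRB2 were plated overnight at 37C, then dosed with compounds plus a stimulation mix containing 100uM IBMX and 25uM Ro-20-1724 for 0.5hr at room temperature. cAMP was measured by HTRF competition, 1hr.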

[12] = target: D(2) dopamine receptor (Homo sapiens) (UniProt P14416); experiment: Dopamine D2 receptor (DRD2) small molecule agonists, cell-based qHTS assay (AID 1963594); note: nearly all actives have a fitted effect of over 35% in size
Sequence of D(2) dopamine receptor (Homo sapiens) (P14416 whole entry, looked up): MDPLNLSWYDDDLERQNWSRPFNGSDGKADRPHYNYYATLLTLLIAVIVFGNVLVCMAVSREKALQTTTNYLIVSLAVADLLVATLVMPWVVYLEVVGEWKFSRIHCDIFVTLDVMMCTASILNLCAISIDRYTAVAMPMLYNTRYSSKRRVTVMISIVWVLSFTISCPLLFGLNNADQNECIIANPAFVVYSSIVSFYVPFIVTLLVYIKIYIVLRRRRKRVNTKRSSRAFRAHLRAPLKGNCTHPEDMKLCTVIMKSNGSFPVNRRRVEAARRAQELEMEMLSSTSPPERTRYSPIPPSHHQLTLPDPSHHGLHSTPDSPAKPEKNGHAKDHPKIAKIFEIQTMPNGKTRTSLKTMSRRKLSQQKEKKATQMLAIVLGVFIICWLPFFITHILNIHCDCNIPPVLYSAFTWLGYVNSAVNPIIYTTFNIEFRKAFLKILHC
Outline: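 HEK293 cells stably expressing human DRD2, pre-treated with PDE inhibitor Ro20-1724 (0.1 mM final) and compound 10 min at room temperature, then stimulated with NKH477 (200nM […]) for 30 min. cAMP read by HTRF (665/620 nm).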

[13] = target: D(2) dopamine receptor (Homo sapiens) (UniProt P14416); experiment: Dopamine D2 receptor (DRD2) small molecule antagonists, cell-based qHTS assay (AID 1963595; active = well fitted inhibition curve with a large enough effect in the signal ratio in the repeat runs, with a control signal flat; the % refers to the signal ratio; note: potency is the fitted concentration of half-maximal effect)
Outline: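 Cells were plated and grown for 24 h at 37 °C. Ro20-1724 (0.1 mM final) went in first, then compound for 10 min. NKH477 (200 nM) with quinpirole (12 nM) followed for 30 min at RT, then HTRF detection reagents for 1 h.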

[14] = p53 small molecule agonists, cell-based qHTS assay with rat liver microsomes: qHTS cell viability counter screen (AID 1963580); note: nearly all actives have a fitted effect of over 45% in size
Outline: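 Viability is assessed in parallel with the p53 reporter read: HCT-116 p53RE-bla cells receive compounds plus rat microsomes and NADPH (0.5 mg/mL final apiece), incubate 16 h at 37 C, and then CellTiter-Glo luminescence is recorded.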

[15] = target: Muscarinic acetylcholine receptor M1 (Homo sapiens) (UniProt P11229); experiment: Cholinergic receptor muscarinic 1 (CHRM1) small molecule antagonists, cell-based qHTS assay (AID 1963588); note: nearly all actives have a fitted effect of over 40% in size; note: potency is the fitted concentration of half-maximal effect
Sequence of Muscarinic acetylcholine receptor M1 (Homo sapiens) (P11229 whole entry, looked up): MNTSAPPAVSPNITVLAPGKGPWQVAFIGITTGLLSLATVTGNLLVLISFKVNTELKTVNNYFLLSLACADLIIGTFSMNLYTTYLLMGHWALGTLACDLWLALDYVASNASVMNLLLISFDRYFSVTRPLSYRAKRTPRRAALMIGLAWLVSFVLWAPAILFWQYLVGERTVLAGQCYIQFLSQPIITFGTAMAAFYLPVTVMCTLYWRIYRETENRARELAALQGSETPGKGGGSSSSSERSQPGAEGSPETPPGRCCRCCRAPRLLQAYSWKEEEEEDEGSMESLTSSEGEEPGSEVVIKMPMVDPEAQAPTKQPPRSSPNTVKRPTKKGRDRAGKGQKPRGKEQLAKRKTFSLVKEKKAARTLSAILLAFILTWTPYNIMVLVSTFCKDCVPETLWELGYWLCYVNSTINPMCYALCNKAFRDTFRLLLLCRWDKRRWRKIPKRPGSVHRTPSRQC
Outline: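 CHRM1-CHO calcium-flux assay, antagonist mode. Cells were seeded 18 h, dye-loaded 1 h at 37 C and given compound for 5 min at RT, then acetylcholine was added at 50nM. FDSS fluorescence was read 3 min; 15 concentrations, three runs.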

[16] = target: Muscarinic acetylcholine receptor M1 (Homo sapiens) (UniProt P11229); experiment: Cholinergic receptor muscarinic 1 (CHRM1) small molecule agonists, cell-based qHTS assay (AID 1963589); note: nearly all actives have a fitted effect of over 35% in size; note: potency is the fitted concentration of half-maximal effect
Outline: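 Human M1 in stable CHO line; 18 h plating, 1 h dye load 37 C; cpd added (agonist mode); Ca2+ fluorescence kinetic read, 1 s intervals; 15 conc, 3 runs.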

[17] = cAMP Responsive Elements (CRE) small molecule agonists, cell-based qHTS assay (AID 1963590)
Outline: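 HEK 293T CRE-bla, 2,000 cells/well, 18 h preincubation 37 C/5% CO2; cpds (DMSO) pinned, 3 h; LiveBLAzer B/G FRET substrate, 2 h RT.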

[18] = cAMP Responsive Elements (CRE) small molecule antagonists, cell-based qHTS assay (AID 1963591; active = well fitted inhibition curve with a large enough effect in the signal ratio in the repeat runs, not every such curve was filed as active; the % refers to the signal ratio)
Outline: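 Beta-lactamase reporter read by FRET substrate (LiveBLAzer B/G) after 2 h at room temperature. CRE-bla HEK293T cells had received compound plus 0.25 uM (final) NKH477 for 3 h at 37 °C.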
% is set by controls: 0 for no effect and ±100 for the full control effect.

C[C@H]1COc2c(C3(N)CC3)c(F)cc3c(=O)c(C(=O)O)cn1c23
inactive: Potency [1] | Potency [2] | Potency [3] | Potency [4] | Potency [5] | Potency [6] | Potency [7] | Potency [8] | Potency [9] | Potency [10] | Potency [11] | Potency [12] | Potency [13]

CCCCN1C[C@H](O)[C@@H](O)[C@H](O)[C@H]1CO
inactive: Potency [1] | Potency [2] | Potency [3] | Potency [4] | Potency [5] | Potency [14] | Potency [7] | Potency [8] | Potency [9] | Potency [15] | Potency [16] | Potency [17] | Potency [18] | Potency [10] | Potency [11] | Potency [12] | Potency [13]

C=C(C)C(=O)OCCCCCCCCCCCCCCCCCC
inactive: activity change, negative = cytotoxicity [1] 0.16% [at 19 µM] | activity, positive = activation [2] -9.09% [at 19 µM] | activity change [3] 1.34% [at 11.8 µM, active compounds read high] | activation [4] 1.35% [at 15.8 µM] | activation [5] 0.174% [at 11.8 µM] | activity change, negative = cytotoxicity [6] -5.03% [at 13.5 µM] | activity change, negative = cytotoxicity [7] -0.723% [at 13.5 µM] | activity, negative = inhibition [8] -3.48% [at 12.7 µM] | activation [9] -0.137% [at 15.9 µM] | activity, negative = inhibition [15] -12.8% [at 12.6 µM] | activation [16] 0.19% [at 15.8 µM] | activation [17] -2.05% [at 19 µM] | activity change, negative = inhibition [18] -19.6% [at 18.9 µM] | activation [11] -0.576% [at 19 µM] | activation [12] -1.1% [at 19 µM] | activity change, negative = inhibition [13] -0.773% [at 18.9 µM]

CS(=O)(=O)CCNCc1ccc(-c2ccc3ncnc(Nc4ccc(OCc5cccc(F)c5)c(Cl)c4)c3c2)o1
inactive: Potency [2] | Potency [3] | Potency [4] | Potency [5] | Potency [14] | Potency [7] | Potency [8] | Potency [9] | Potency [15] | Potency [10] | Potency [12] | Potency [13]
active: Potency [1] 29.8 µM | Potency [16] 12 nM

CCOc1ccc(C(=O)OCCN(CC)CC)cc1
inactive: Potency [1] | Potency [2] | Potency [3] | Potency [4] | Potency [5] | Potency [6] | Potency [7] | Potency [8] | Potency [15] | Potency [17] | Potency [18] | Potency [10] | Potency [11] | Potency [12] | Potency [13]

CO[C@]12C[C@@H](COC(=O)c3cncc(Br)c3)CN(C)[C@@H]1Cc1cn(C)c3cccc2c13
inactive: Potency [1] | Potency [2] | Potency [3] | Potency [4] | Potency [5] | Potency [6] | Potency [7] | Potency [18] | Potency [12]
active: Potency [8] 72.9 nM | Potency [9] 84.9 nM | Potency [15] 8.18 µM | Potency [10] 13.3 µM | Potency [13] 26.6 µM

CCCCC(CC)COC(=O)c1ccccc1 (stereo not given)
inactive: Potency [1] | Potency [2] | Potency [3] | Potency [4] | Potency [5] | Potency [6] | Potency [7] | Potency [8] | Potency [9] | Potency [15] | Potency [16] | Potency [17] | Potency [18] | Potency [10] | Potency [12] | Potency [13]
